31 molecules from PubChem BioAssay AID624115 (Johns Hopkins Ion Channel Center, 2012) can be followed below.

Hit rate of the full screen: of about 4,000 compounds, about 350 (8.8%) were called active.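 Rule for the calls: active = calcium fluorescence ratio at least three times the spread of buffer wells, meaning a non-specific response in parental cells; inactive = the rest.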 These entries were drawn from the full list.

The nature of the test: calcium response in parental HEK293 cells, primary screen, counter-screen for MrgX1 agonist project, cell-based, Fluo-4 calcium flux, duplicate, agonist mode (AID 624115). To be noted: parental HEK293, Fluo-4 calcium fluorescence (FDSS), at 10 µM; active compounds read high. (A counterscreen serves to expose hits that act by an unwanted route or on another target.)
Consider `O=C(CSc1c2c(nc3ccc(Cl)cc13)CCCC2)NCc1ccco1`, for which the fluorescence ratio F(max-min)/F0 entry was “inactive”.

`Cc1ccc(-n2cnc3ncnc(-c4ccccc4)c32)cc1`: the fluorescence ratio F(max-min)/F0 entry is “inactive”.

As to `O=C(Nc1ccccc1Cl)N1CCN(c2ccc3nncn3n2)CC1`, the fluorescence ratio F(max-min)/F0 result is “inactive”.

With `COc1ccc(-n2c(SCC(=O)NCc3ccco3)nnc2-c2c[nH]c3ccccc23)cc1`, the fluorescence ratio F(max-min)/F0 entry was “inactive”.

For `CC(Oc1ccc(F)cc1)C(=O)Nc1ccccc1C(=O)NC1CC1` (stereo unspecified), the fluorescence ratio F(max-min)/F0 result was “inactive”.

As to `Clc1ccc(C=NC23CN4CN(CN(C4)C2)C3)cc1`, the fluorescence ratio F(max-min)/F0 result was “inactive”.

For the molecule `COC(=O)c1ccc(COC(=O)C2CCN(S(=O)(=O)c3c(Cl)cccc3Cl)CC2)o1`, the fluorescence ratio F(max-min)/F0 entry is “inactive”.

On to `C=CCOc1cccc(C2C(C(=O)c3ccc(C)o3)=C(O)C(=O)N2c2nnc(C)s2)c1` (stereo unspecified), for which the fluorescence ratio F(max-min)/F0 entry was “inactive”.

As to `CN(c1cccc(NC(=O)Nc2ccc(Cl)cc2)c1)S(C)(=O)=O`, the fluorescence ratio F(max-min)/F0 result is “inactive”.

Regarding `Clc1ccc(-c2nc3ccccn3c2CN2CCSCC2)cc1`, the fluorescence ratio F(max-min)/F0 entry was “inactive”.

On to `COCC(C)NC(=O)c1ccc(Cl)c(Cl)c1` (stereo unspecified), for which the fluorescence ratio F(max-min)/F0 entry was “inactive”.

In the case of `CCOc1ccc(NC(=O)CCNC(=O)c2ccc(Br)cc2)cc1`, the fluorescence ratio F(max-min)/F0 result is “inactive”.

For the molecule `COc1cc2c(cc1O)C(SC)=NC(C)(C)C2`, the fluorescence ratio F(max-min)/F0 result was “inactive”.

For `CC(C)CNc1ncnc2c1cnn2Cc1ccc(Cl)cc1`, the fluorescence ratio F(max-min)/F0 result is “inactive”.

For `COc1ccc(C(=O)CSc2n[nH]c(N)n2)cc1`, the fluorescence ratio F(max-min)/F0 result is “inactive”.

In the case of `CCCCC(=O)NNC(=S)NC(=O)C(c1ccccc1)c1ccccc1`, the fluorescence ratio F(max-min)/F0 result was “inactive”.

`CCOC1CCCCC1NS(=O)(=O)c1ccc(Cl)cc1` (stereo unspecified): the fluorescence ratio F(max-min)/F0 entry is “inactive”.

Take `Cc1nc(C)c(-c2csc(NCCc3ccccc3)n2)s1`: the fluorescence ratio F(max-min)/F0 was 51.5 (active).

Take `N=C(N)SCc1cccc2ccccc12`: the fluorescence ratio F(max-min)/F0 entry was “inactive”.

In the case of `COc1ccccc1Oc1nc(-c2cccnc2)nc2ccccc12`, the fluorescence ratio F(max-min)/F0 entry is “inactive”.

On to `CCCc1nc2c(c(=O)c3ccccc3n2C)c(=O)n1C1CCCCCC1`, for which the fluorescence ratio F(max-min)/F0 entry is “inactive”.

Consider `CC1CCN(S(=O)(=O)c2nnc(NC(=O)COc3ccccc3F)s2)CC1`, for which the fluorescence ratio F(max-min)/F0 result is “inactive”.

With `OCCn1c(-c2ccccc2)csc1=Nc1ccccc1`, the fluorescence ratio F(max-min)/F0 entry is “inactive”.

As for `COc1cc(C)c(C)cc1S(=O)(=O)N1CCCc2ccccc21`, the fluorescence ratio F(max-min)/F0 entry is “inactive”.

On to `Cc1ccc(N/C(N)=N/c2nc(C(F)(F)F)cc(C(F)(F)F)n2)cc1`, for which the fluorescence ratio F(max-min)/F0 entry was “inactive”.

On to `O=C1C(Cc2ccc(O)cc2)NC(=S)N1Cc1ccccc1` (stereo unspecified), for which the fluorescence ratio F(max-min)/F0 result is “inactive”.

Take `FC(F)(F)c1cc(-c2cccs2)nc(NCc2ccco2)n1`: the fluorescence ratio F(max-min)/F0 entry was “inactive”.

Consider `CCOc1cc(-c2conc2N)cc(OCC)c1OCC`, for which the fluorescence ratio F(max-min)/F0 result is “inactive”.

For the molecule `COC(=O)Cc1cc(=O)n(-c2nc3ccccc3s2)[nH]1`, the fluorescence ratio F(max-min)/F0 entry is “inactive”.

As for `Cc1nn(-c2ccccc2)c2c1C(c1ccc(F)cc1)C(C#N)=C(N)O2` (stereo unspecified), the fluorescence ratio F(max-min)/F0 entry was “inactive”.

In the case of `CCOc1ccccc1C1CC(c2ccc(Cl)cc2)Nc2nc(N)nn21` (stereo unspecified), the fluorescence ratio F(max-min)/F0 entry is “inactive”.
